Measurements reported in PubChem BioAssay (NCI).
This is part of a sample that, as a whole, favours compounds with a hit. Of some 83,000 tested, about 20% had one in any assay.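 Assay: single dose, 48 h. Readout: percent growth (0 = no net growth; negative = cell death). Active: <10.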 The source made the active and inactive calls.

Assays:
Assay in all cases: NCI-60 one-dose screen, 48 h (100 = growth as untreated, 0 = no growth, -100 = all killed)
Settings in all cases: 10 µM unless noted
RPMI-8226 leukemia = tested on: RPMI-8226 leukemia
OVCAR-8 ovarian = tested on: OVCAR-8 ovarian
OVCAR-5 ovarian = tested on: OVCAR-5 ovarian
OVCAR-4 ovarian = tested on: OVCAR-4 ovarian
SK-OV-3 ovarian = tested on: SK-OV-3 ovarian
IGROV1 ovarian = tested on: IGROV1 ovarian
OVCAR-3 ovarian = tested on: OVCAR-3 ovarian
HS 578T breast = tested on: HS 578T breast
NCI/ADR-RES ovarian = tested on: NCI/ADR-RES ovarian
T-47D breast = tested on: T-47D breast

Measured: growth

Nc1ccc(-c2nn3c(CCC(=O)c4nc5ncccc5[nH]4)nnc3s2)c(O)c1
inactive: RPMI-8226 leukemia 101% | OVCAR-8 ovarian 98.2% | OVCAR-5 ovarian 95% | OVCAR-4 ovarian 98% | SK-OV-3 ovarian 91.4% | IGROV1 ovarian 70.9% | OVCAR-3 ovarian 100% | HS 578T breast 74% | NCI/ADR-RES ovarian 93.8% | T-47D breast 87.1%

COc1ccc(C)c2sc(N(Cc3cccnc3)C(=O)c3ccc(C#N)cc3)nc12
active: RPMI-8226 leukemia 8.4% | OVCAR-8 ovarian -10.5% | IGROV1 ovarian -14.3% | HS 578T breast -1.42% | NCI/ADR-RES ovarian 9.32% | T-47D breast -0.727%
inactive: OVCAR-5 ovarian 24.3% | OVCAR-4 ovarian 14.3% | SK-OV-3 ovarian 12.6% | OVCAR-3 ovarian 15.1%

CC/C=C\C[C@H](O)C/C=C1/C(=O)C=C[C@@H]1C/C=C\CCCC(=O)OCCS(=O)(=O)c1ccccc1
inactive: RPMI-8226 leukemia 14.6% | OVCAR-8 ovarian 26.3% | OVCAR-5 ovarian 121% | OVCAR-4 ovarian 84.3% | SK-OV-3 ovarian 104% | IGROV1 ovarian 100% | OVCAR-3 ovarian 20.7% | HS 578T breast 36.2% | NCI/ADR-RES ovarian 75.2% | T-47D breast 18.3%

COc1cc(NC(=O)CCSc2nc3ccccc3c(=O)n2CCc2ccccn2)cc(OC)c1OC
inactive: RPMI-8226 leukemia 79% | OVCAR-8 ovarian 79.1% | OVCAR-5 ovarian 89.4% | OVCAR-4 ovarian 46.6% | SK-OV-3 ovarian 78.9% | IGROV1 ovarian 99.8% | OVCAR-3 ovarian 110% | HS 578T breast 89.2% | NCI/ADR-RES ovarian 89.4% | T-47D breast 69.7%

COc1ccc(-c2nsc3c2NC(=O)CC3c2ccsc2)cc1 (stereo not given)
inactive: RPMI-8226 leukemia 21.5% | OVCAR-8 ovarian 30.7% | OVCAR-5 ovarian 33% | OVCAR-4 ovarian 31.1% | IGROV1 ovarian 15.7% | HS 578T breast 32.5% | NCI/ADR-RES ovarian 22.2% | T-47D breast 62.7%
active: SK-OV-3 ovarian -4.77% | OVCAR-3 ovarian -39.3%

CC[C@]1(O)C[C@@H]2CN(CCc3c([nH]c4ccccc34)[C@@](C(=O)OC)(c3cc4c(cc3OC)N(C)[C@H]3[C@@](O)(C(=O)OC)[C@H](OC(C)=O)[C@]5(CC)C=CCN6CC[C@]43[C@@H]65)C2)C1
inactive: RPMI-8226 leukemia 11.3% | OVCAR-8 ovarian 21.5% | OVCAR-5 ovarian 17.4% | OVCAR-4 ovarian 33.7% | SK-OV-3 ovarian 43.5% | HS 578T breast 15.8% | T-47D breast 68.6%
active: IGROV1 ovarian 9.76% | OVCAR-3 ovarian -4.09% | NCI/ADR-RES ovarian -19.8%

O=S(=O)(c1ccc(NC(=S)NC23CC4CC(CC(C4)C2)C3)cc1)N1CCCCC1
inactive: OVCAR-8 ovarian 82.9% | OVCAR-5 ovarian 94.4% | OVCAR-4 ovarian 86.4% | SK-OV-3 ovarian 106% | IGROV1 ovarian 94.3% | HS 578T breast 88.8% | NCI/ADR-RES ovarian 88.2% | T-47D breast 90.5%
active: RPMI-8226 leukemia -11.6% | OVCAR-3 ovarian 5.73%

COc1ccc(CCN2C(=O)CCSC2=S)cc1
inactive: OVCAR-8 ovarian 63.7% | OVCAR-5 ovarian 98.1% | OVCAR-4 ovarian 74.8% | SK-OV-3 ovarian 102% | IGROV1 ovarian 41.7% | HS 578T breast 87.7% | NCI/ADR-RES ovarian 71.7% | T-47D breast 62%
active: RPMI-8226 leukemia 8.09% | OVCAR-3 ovarian 9.45%

CCN1C(=O)N(CC)C2Nn3c(s/c(=C4\C(=O)N(C(C)C)c5ccccc54)c3=O)=NC21 (stereo not given)
active: NCI/ADR-RES ovarian 7.07%
inactive: RPMI-8226 leukemia 23.3% | OVCAR-8 ovarian 39.9% | OVCAR-5 ovarian 64% | OVCAR-4 ovarian 35.2% | SK-OV-3 ovarian 35.5% | IGROV1 ovarian 49.5% | OVCAR-3 ovarian 19.4% | HS 578T breast 60.1% | T-47D breast 27.9%

COc1ccc(CCN2C(=O)CCSC2=S)cc1OC
inactive: RPMI-8226 leukemia 37.4% | OVCAR-8 ovarian 97.2% | OVCAR-5 ovarian 96.8% | OVCAR-4 ovarian 90.5% | SK-OV-3 ovarian 105% | IGROV1 ovarian 107% | OVCAR-3 ovarian 105% | HS 578T breast 93.7% | NCI/ADR-RES ovarian 103% | T-47D breast 43.4%

C#CCn1cc(C=C2C(=O)N(C)C(=O)N(C)C2=O)c2cc(Cl)ccc21
inactive: RPMI-8226 leukemia 105% | OVCAR-8 ovarian 107% | OVCAR-5 ovarian 108% | OVCAR-4 ovarian 109% | SK-OV-3 ovarian 115% | IGROV1 ovarian 102% | OVCAR-3 ovarian 108% | HS 578T breast 91.4% | NCI/ADR-RES ovarian 107% | T-47D breast 112%

COc1ccc(Cn2c(Br)c3c(c2-c2cc(OC)c(OC)c(OC)c2)CCc2sc(NC(=O)c4ccc(OC)cc4)nc2-3)cc1
inactive: RPMI-8226 leukemia 81.7% | OVCAR-8 ovarian 96% | OVCAR-5 ovarian 102% | OVCAR-4 ovarian 93.3% | SK-OV-3 ovarian 108% | IGROV1 ovarian 79.2% | OVCAR-3 ovarian 92.7% | HS 578T breast 83.7% | NCI/ADR-RES ovarian 89.2% | T-47D breast 77.3%

O=c1oc2ccc(F)cc2c(=O)n1-c1ccc(F)cc1F
inactive: OVCAR-8 ovarian 23.3% | OVCAR-5 ovarian 64.8% | OVCAR-4 ovarian 11.9% | IGROV1 ovarian 30.1% | HS 578T breast 12.8% | NCI/ADR-RES ovarian 18.9%
active: RPMI-8226 leukemia 5.47% | SK-OV-3 ovarian -4.73% | OVCAR-3 ovarian 4.14% | T-47D breast -11.9%

O=C(/C=C/c1cccc(Cl)c1)OCc1ccc2cc1OCC#C/C=C\C#CCO2
inactive: RPMI-8226 leukemia 83.8% | OVCAR-8 ovarian 98.2% | OVCAR-5 ovarian 108% | OVCAR-4 ovarian 95.6% | SK-OV-3 ovarian 105% | IGROV1 ovarian 92.2% | OVCAR-3 ovarian 116% | HS 578T breast 101% | NCI/ADR-RES ovarian 96.8% | T-47D breast 84.8%

COc1ccc(-c2nsc3c2NC(=O)CC3c2cccc(OC)c2)cc1 (stereo not given)
active: OVCAR-3 ovarian -18.6%
inactive: RPMI-8226 leukemia 12.1% | OVCAR-8 ovarian 45.9% | OVCAR-5 ovarian 52.9% | OVCAR-4 ovarian 39.9% | SK-OV-3 ovarian 14.2% | IGROV1 ovarian 45.5% | HS 578T breast 28.5% | NCI/ADR-RES ovarian 32.4% | T-47D breast 35.2%

COc1ccc(Cn2c(Br)c3c(c2Br)-c2nc(NC(=O)c4ccc(OC)cc4)sc2CC3)cc1
inactive: RPMI-8226 leukemia 71.8% | OVCAR-8 ovarian 61.4% | OVCAR-5 ovarian 79.4% | OVCAR-4 ovarian 49.7% | SK-OV-3 ovarian 72.9% | IGROV1 ovarian 38.2% | OVCAR-3 ovarian 88.6% | HS 578T breast 58.1% | NCI/ADR-RES ovarian 74.7% | T-47D breast 68.7%

O=C(COc1cc(O)c2c(=O)cc(-c3ccccc3)oc2c1)Nc1ccccc1
inactive: RPMI-8226 leukemia 93.3% | OVCAR-8 ovarian 87.2% | OVCAR-5 ovarian 98.1% | OVCAR-4 ovarian 78.9% | SK-OV-3 ovarian 107% | IGROV1 ovarian 99.1% | OVCAR-3 ovarian 106% | HS 578T breast 80.3% | NCI/ADR-RES ovarian 88.9% | T-47D breast 94.3%

NC1C(N)C(N)C1N (stereo not given)
inactive: RPMI-8226 leukemia 93.3% | OVCAR-8 ovarian 100% | OVCAR-5 ovarian 95.7% | OVCAR-4 ovarian 105% | SK-OV-3 ovarian 92.5% | IGROV1 ovarian 99.6% | OVCAR-3 ovarian 111% | HS 578T breast 112% | NCI/ADR-RES ovarian 99.6% | T-47D breast 102%

COc1ccc(C(=O)C2CC2c2ccc(Cl)cc2)cc1 (stereo not given)
inactive: RPMI-8226 leukemia 38.4% | OVCAR-8 ovarian 78.2% | OVCAR-5 ovarian 115% | OVCAR-4 ovarian 72.2% | SK-OV-3 ovarian 104% | IGROV1 ovarian 83.7% | OVCAR-3 ovarian 74.7% | HS 578T breast 82.4% | NCI/ADR-RES ovarian 78.9% | T-47D breast 80.8%

Nc1ccc(-n2c(=O)oc3ccc(Cl)cc3c2=O)c(Cl)c1
inactive: OVCAR-5 ovarian 25.6% | OVCAR-4 ovarian 18.2% | IGROV1 ovarian 11.7%
active: RPMI-8226 leukemia -27.3% | OVCAR-8 ovarian -1.7% | SK-OV-3 ovarian 5.68% | OVCAR-3 ovarian 5.11% | HS 578T breast -4.07% | NCI/ADR-RES ovarian -1.91% | T-47D breast -8.23%

O=C(Nc1ccc(F)cc1F)c1cc(I)ccc1O
inactive: OVCAR-8 ovarian 11.8% | OVCAR-5 ovarian 32.6% | OVCAR-4 ovarian 20.1% | IGROV1 ovarian 22% | HS 578T breast 10%
active: RPMI-8226 leukemia -2.64% | SK-OV-3 ovarian -13.8% | OVCAR-3 ovarian 8.96% | NCI/ADR-RES ovarian 8.58% | T-47D breast -9.33%

O=C1C(=O)c2c(ccc3ccccc23)-c2ccccc21
active: RPMI-8226 leukemia 4.32% | OVCAR-8 ovarian 2.95% | OVCAR-5 ovarian -22.4% | OVCAR-4 ovarian -95.3% | IGROV1 ovarian -21.4% | OVCAR-3 ovarian -25.5% | HS 578T breast -8.76% | NCI/ADR-RES ovarian -1.89% | T-47D breast -48.6%
inactive: SK-OV-3 ovarian 91.5%

O=C(Nc1ccc(I)cc1F)c1cc(Cl)ccc1O
active: RPMI-8226 leukemia -29.3% | SK-OV-3 ovarian 4.21% | OVCAR-3 ovarian 4.4% | HS 578T breast 5.53% | NCI/ADR-RES ovarian 9.54% | T-47D breast -4.67%
inactive: OVCAR-8 ovarian 10.1% | OVCAR-5 ovarian 26.1% | OVCAR-4 ovarian 15% | IGROV1 ovarian 16.2%

CCn1c(-c2nonc2Nc2ccc(OC)cc2)nc2ccccc21
inactive: RPMI-8226 leukemia 117% | OVCAR-8 ovarian 102% | OVCAR-5 ovarian 107% | OVCAR-4 ovarian 101% | SK-OV-3 ovarian 111% | IGROV1 ovarian 106% | OVCAR-3 ovarian 112% | HS 578T breast 96.7% | NCI/ADR-RES ovarian 96% | T-47D breast 97.3%

Cc1nc(Nc2cn[nH]c2C(=O)Nc2ccc(CN3CCN(C)CC3)cc2)c2ccsc2n1
inactive: RPMI-8226 leukemia 79% | OVCAR-8 ovarian 102% | OVCAR-5 ovarian 136% | OVCAR-4 ovarian 82.5% | SK-OV-3 ovarian 64.4% | IGROV1 ovarian 77.2% | OVCAR-3 ovarian 91.3% | HS 578T breast 66.8% | NCI/ADR-RES ovarian 110% | T-47D breast 91.7%

COc1ccc(-c2cn[nH]c2-c2ccc(OC)c(O)c2)cc1
inactive: RPMI-8226 leukemia 77.5% | OVCAR-8 ovarian 88.4% | OVCAR-5 ovarian 99.1% | OVCAR-4 ovarian 90.2% | SK-OV-3 ovarian 86.8% | IGROV1 ovarian 77.2% | OVCAR-3 ovarian 81.1% | HS 578T breast 75.9% | NCI/ADR-RES ovarian 49.2% | T-47D breast 73.6%

CCCCCCCCCCOC(=O)c1ccccc1C(=O)OCCCC
inactive: RPMI-8226 leukemia 101% | OVCAR-8 ovarian 109% | OVCAR-5 ovarian 103% | OVCAR-4 ovarian 115% | SK-OV-3 ovarian 114% | IGROV1 ovarian 118% | OVCAR-3 ovarian 106% | HS 578T breast 118% | NCI/ADR-RES ovarian 107% | T-47D breast 106%

COc1ccc(-c2cn[nH]c2-c2cc(OC)c(OC)c(OC)c2)cc1OCc1ccccc1
active: RPMI-8226 leukemia 8.45% | HS 578T breast 6.1% | NCI/ADR-RES ovarian -22.2%
inactive: OVCAR-8 ovarian 40.1% | OVCAR-5 ovarian 67.1% | OVCAR-4 ovarian 50.1% | SK-OV-3 ovarian 12.5% | IGROV1 ovarian 44.8% | OVCAR-3 ovarian 10.3% | T-47D breast 23.9%
